# Inconclusive results are not listed. A call without a number means that no potency is given here. Calls of active or inactive are those of the source. The call rests on the fitted dose curve; in most records, active means well fitted curve in the direction sought with a large enough effect; inconclusive means small, poorly fitted or top-dose-only effect, or another doubt; inactive means no such curve, though single readings can be large; an effect the other way counts as inactive or inconclusive.
# Molecular target: Glucagon-like peptide 1 receptor (Homo sapiens) (UniProt P43220)
# Test: qHTS of GLP-1 Receptor Agonists: LOPAC Validation (AID 624148);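 further: higher luminescence signal means agonism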
# Conditions: GLP-1R agonist cell assay; series mostly up to 46.1 µM
# How it was run: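 HEK293 cells stably co-expressing a cAMP-responsive luciferase reporter and a hypersensitive GLP-1R were plated 12 h at 37 °C and exposed to compounds for 4-6 hr at 37 °C, 5% CO2. Luminescence was read 12 min after adding detection reagent.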
# Chain of Glucagon-like peptide 1 receptor (Homo sapiens) (P43220 whole entry, looked up): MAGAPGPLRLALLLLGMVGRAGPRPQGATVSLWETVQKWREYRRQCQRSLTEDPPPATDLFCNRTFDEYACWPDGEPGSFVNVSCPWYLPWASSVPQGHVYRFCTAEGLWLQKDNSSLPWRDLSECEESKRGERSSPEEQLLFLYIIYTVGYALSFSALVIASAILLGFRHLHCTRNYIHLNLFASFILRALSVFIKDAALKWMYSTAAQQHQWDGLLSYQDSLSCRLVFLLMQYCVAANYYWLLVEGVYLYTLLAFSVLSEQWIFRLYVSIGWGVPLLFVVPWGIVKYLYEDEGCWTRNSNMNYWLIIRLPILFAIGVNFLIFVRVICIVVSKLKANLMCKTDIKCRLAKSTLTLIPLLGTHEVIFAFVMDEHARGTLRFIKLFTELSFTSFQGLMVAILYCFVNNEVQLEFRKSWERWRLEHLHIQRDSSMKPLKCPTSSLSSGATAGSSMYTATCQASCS
row,SMILES,outcome
1,COc1ccc(CCN(C)CCCC(C#N)(c2cc(OC)c(OC)c(OC)c2)C(C)C)cc1OC (centres undefined),inactive
2,CN(C)CCN(Cc1cccs1)c1ccccn1,inactive
3,CCN(CC)CC(=O)Nc1c(C)cccc1C,inactive
4,CC1=NS(=O)(=O)c2cc(Cl)ccc2N1,inactive
5,CC(=O)OC(C)C[N+](C)(C)C (centres undefined),inactive
6,O=C(O)CCCCCCCC(=O)O,inactive
7,CCOC(=O)C1=C(C)NC(C)=C(C(=O)OC)C1c1cccc([N+](=O)[O-])c1 (centres undefined),inactive
8,C[N+](C)(C)CCOC(N)=O,inactive
9,CC(=O)[C@@]1(O)CC[C@H]2[C@@H]3CCC4=CC(=O)CC[C@]4(C)[C@H]3CC[C@@]21C,inactive
10,C[C@]12C=CC(=O)C=C1CC[C@H]1[C@@H]3C[C@@H](O)[C@](O)(C(=O)CO)[C@@]3(C)C[C@H](O)[C@@]12F,inactive
11,CN1CCN(C2=Nc3ccccc3Oc3ccc(Cl)cc32)CC1,inactive
12,COCCOC(=O)C1=C(C)NC(C)=C(C(=O)OC(C)C)C1c1cccc([N+](=O)[O-])c1 (centres undefined),inactive
13,CN(C)CC/C=C1\c2ccccc2COc2ccccc21,inactive
14,C(=C\c1ccccc1)/CN1CCN(C(c2ccccc2)c2ccccc2)CC1,inactive
15,Cc1cccc(C)c1NC(=O)C(C)N (centres undefined),inactive
16,Nc1nc(N)c2nc(-c3ccccc3)c(N)nc2n1,inactive
17,COc1cc(C(=O)OCCCN2CCCN(CCCOC(=O)c3cc(OC)c(OC)c(OC)c3)CC2)cc(OC)c1OC,inactive

# System: not listed separately
# Test: qHTS of Nrf2 Activators: LOPAC Validation (AID 624149)
# Conditions: Nrf2/ARE reporter cell assay; series mostly up to 46.1 µM
# How it was run: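 Luciferase signal from ARE activation, read with Steady-Glo after 30 min at room temperature. Compounds were pin-transferred onto AREc32_Fluc cells (1000/well, OPTI-MEM/5% FBS, seeded overnight) and left 24 hr at 37 deg C.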
row,SMILES,outcome
1,NC(=O)N1c2ccccc2C=Cc2ccccc21,inactive
2,CCCOc1ccccc1-c1nc2n[nH]nc2c(=O)[nH]1,inactive
3,O=C(O)CP(=O)(O)O,inactive
4,C[N+](C)(C)CCOC(=O)CCC(=O)OCC[N+](C)(C)C,inactive
5,Cc1ccc(Cl)c(Nc2ccccc2C(=O)O)c1Cl,inactive
6,C[C@]12CCC(=O)C=C1CC[C@@H]1[C@@H]2C(=O)C[C@@]2(C)[C@H]1CC[C@]2(O)C(=O)CO,inactive
7,NC(Cc1ccc(Cl)cc1)C(=O)O (centres undefined),inactive
8,Cc1ccc(=O)n(-c2ccccc2)c1,inactive
9,NC(N)=NC(=O)Cc1c(Cl)cccc1Cl,inactive
10,CCNC(=O)N1CCN(CCCC(c2ccc(F)cc2)c2ccc(F)cc2)CC1,inactive
11,COCCCC/C(=N\OCCN)c1ccc(C(F)(F)F)cc1,inactive
12,CCN(CC)CCNC(=O)c1cc(S(C)(=O)=O)ccc1OC,inactive
13,Cc1nnc(SCC2=C(C(=O)O)N3C(=O)[C@@H](NC(=O)Cn4cnnn4)[C@H]3SC2)s1,inactive
14,CCN(Cc1ccncc1)C(=O)C(CO)c1ccccc1 (centres undefined),inactive
15,O=c1[nH]c(=O)n([C@H]2C[C@H](O)[C@@H](CO)O2)cc1Br,inactive
16,O=C(CCCN1CCC(O)(c2cccc(C(F)(F)F)c2)CC1)c1ccc(F)cc1,inactive
17,c1cnc(N2CCN(Cc3ccc4c(c3)OCO4)CC2)nc1,inactive
18,CO[C@@]1(NC(=O)CSCC#N)C(=O)N2C(C(=O)O)=C(CSc3nnnn3C)CS[C@@H]21,inactive

row,SMILES,outcome
1,CC(C)[N+](C)(CCOC(=O)C1c2ccccc2Oc2ccccc21)C(C)C,inactive
2,COc1ccc(CCN(C)CCCC(C#N)(c2cc(OC)c(OC)c(OC)c2)C(C)C)cc1OC (centres undefined),inactive
3,CN(C)CCN(Cc1cccs1)c1ccccn1,inactive
4,CCN(CC)CC(=O)Nc1c(C)cccc1C,inactive
5,CC1=NS(=O)(=O)c2cc(Cl)ccc2N1,inactive
6,CC(=O)OC(C)C[N+](C)(C)C (centres undefined),inactive
7,O=C(O)CCCCCCCC(=O)O,inactive
8,CCOC(=O)C1=C(C)NC(C)=C(C(=O)OC)C1c1cccc([N+](=O)[O-])c1 (centres undefined),inactive
9,C[N+](C)(C)CCOC(N)=O,inactive
10,CC(=O)[C@@]1(O)CC[C@H]2[C@@H]3CCC4=CC(=O)CC[C@]4(C)[C@H]3CC[C@@]21C,inactive
11,C[C@]12C=CC(=O)C=C1CC[C@H]1[C@@H]3C[C@@H](O)[C@](O)(C(=O)CO)[C@@]3(C)C[C@H](O)[C@@]12F,inactive
12,CN1CCN(C2=Nc3ccccc3Oc3ccc(Cl)cc32)CC1,inactive
13,COCCOC(=O)C1=C(C)NC(C)=C(C(=O)OC(C)C)C1c1cccc([N+](=O)[O-])c1 (centres undefined),inactive
14,CN(C)CC/C=C1\c2ccccc2COc2ccccc21,inactive
15,C(=C\c1ccccc1)/CN1CCN(C(c2ccccc2)c2ccccc2)CC1,inactive
16,Cc1cccc(C)c1NC(=O)C(C)N (centres undefined),inactive
17,Nc1nc(N)c2nc(-c3ccccc3)c(N)nc2n1,inactive
18,COc1cc(C(=O)OCCCN2CCCN(CCCOC(=O)c3cc(OC)c(OC)c(OC)c3)CC2)cc(OC)c1OC,inactive

# System: not listed separately
# Test: HTS Assay for Allosteric Antagonists of the Human D2 Dopamine Receptor: Hit Validation in HTRF (AID 624455);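 further: stable D1 dopamine receptor cell line scored for blocking the D1 response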
# Conditions: Cells stably expressing D1 dopamine receptor, inhibition mode; series mostly up to 46.1 µM
# How it was run: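 Inhibition of the D1-mediated response was measured by HTRF. Cells used were a line stably expressing the D1 dopamine receptor.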
row,SMILES,Potency
1,NC(=O)N1c2ccccc2C=Cc2ccccc21,inactive
2,CCCOc1ccccc1-c1nc2n[nH]nc2c(=O)[nH]1,inactive
3,O=C(O)CP(=O)(O)O,inactive
4,C[N+](C)(C)CCOC(=O)CCC(=O)OCC[N+](C)(C)C,inactive
5,Cc1ccc(Cl)c(Nc2ccccc2C(=O)O)c1Cl,inactive
6,C[C@]12CCC(=O)C=C1CC[C@@H]1[C@@H]2C(=O)C[C@@]2(C)[C@H]1CC[C@]2(O)C(=O)CO,inactive
7,NC(Cc1ccc(Cl)cc1)C(=O)O (centres undefined),inactive
8,Cc1ccc(=O)n(-c2ccccc2)c1,inactive
9,NC(N)=NC(=O)Cc1c(Cl)cccc1Cl,inactive
10,CCNC(=O)N1CCN(CCCC(c2ccc(F)cc2)c2ccc(F)cc2)CC1,inactive
11,COCCCC/C(=N\OCCN)c1ccc(C(F)(F)F)cc1,inactive
12,CCN(CC)CCNC(=O)c1cc(S(C)(=O)=O)ccc1OC,inactive
13,Cc1nnc(SCC2=C(C(=O)O)N3C(=O)[C@@H](NC(=O)Cn4cnnn4)[C@H]3SC2)s1,inactive
14,CCN(Cc1ccncc1)C(=O)C(CO)c1ccccc1 (centres undefined),inactive
15,O=c1[nH]c(=O)n([C@H]2C[C@H](O)[C@@H](CO)O2)cc1Br,inactive
16,O=C(CCCN1CCC(O)(c2cccc(C(F)(F)F)c2)CC1)c1ccc(F)cc1,inactive
17,c1cnc(N2CCN(Cc3ccc4c(c3)OCO4)CC2)nc1,inactive
18,CO[C@@]1(NC(=O)CSCC#N)C(=O)N2C(C(=O)O)=C(CSc3nnnn3C)CS[C@@H]21,inactive

row,SMILES,Potency
1,CC(C)[N+](C)(CCOC(=O)C1c2ccccc2Oc2ccccc21)C(C)C,inactive
2,COc1ccc(CCN(C)CCCC(C#N)(c2cc(OC)c(OC)c(OC)c2)C(C)C)cc1OC (centres undefined),inactive
3,CN(C)CCN(Cc1cccs1)c1ccccn1,inactive
4,CCN(CC)CC(=O)Nc1c(C)cccc1C,inactive
5,CC1=NS(=O)(=O)c2cc(Cl)ccc2N1,inactive
6,CC(=O)OC(C)C[N+](C)(C)C (centres undefined),inactive
7,O=C(O)CCCCCCCC(=O)O,inactive
8,CCOC(=O)C1=C(C)NC(C)=C(C(=O)OC)C1c1cccc([N+](=O)[O-])c1 (centres undefined),inactive
9,C[N+](C)(C)CCOC(N)=O,inactive
10,CC(=O)[C@@]1(O)CC[C@H]2[C@@H]3CCC4=CC(=O)CC[C@]4(C)[C@H]3CC[C@@]21C,inactive
11,C[C@]12C=CC(=O)C=C1CC[C@H]1[C@@H]3C[C@@H](O)[C@](O)(C(=O)CO)[C@@]3(C)C[C@H](O)[C@@]12F,inactive
12,CN1CCN(C2=Nc3ccccc3Oc3ccc(Cl)cc32)CC1,inactive
13,COCCOC(=O)C1=C(C)NC(C)=C(C(=O)OC(C)C)C1c1cccc([N+](=O)[O-])c1 (centres undefined),inactive
14,CN(C)CC/C=C1\c2ccccc2COc2ccccc21,inactive
15,C(=C\c1ccccc1)/CN1CCN(C(c2ccccc2)c2ccccc2)CC1,inactive
16,Cc1cccc(C)c1NC(=O)C(C)N (centres undefined),inactive
17,Nc1nc(N)c2nc(-c3ccccc3)c(N)nc2n1,inactive
18,COc1cc(C(=O)OCCCN2CCCN(CCCOC(=O)c3cc(OC)c(OC)c(OC)c3)CC2)cc(OC)c1OC,inactive

# From PubChem BioAssay (NCATS)
